PubChem BioAssay (NCATS)
Results filed as inconclusive are left out. Values without a mark were called inactive. The source made the active and inactive calls. Calls follow the shape of the dose curve; as a rule, active = well fitted cell-killing curve with a large enough effect; inconclusive = small, poorly fitted or top-dose-only effect; inactive = no such curve, though single readings can be large or run the other way.

Assay: qHTS of pediatric cancer cell lines to identify multiple opportunities for drug repurposing: Primary screen for Rh41 cells (AID 1347108); also: nearly all actives have a fitted effect of over 70% in size;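 as to activity change, negative = cytotoxic: luminescence drop marks cytotoxic hits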
Conditions: Rh41 rhabdomyosarcoma viability, CellTiter-Glo luminescence, 48 h; series mostly up to 46 µM; activity change, negative = cytotoxic: at the top concentration
Procedure, shortened: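 Phenotypic viability qHTS, 48 h compound exposure, CellTiter-Glo luminescence read-out; multi-concentration dosing so that potency and efficacy derive directly from the primary screen's curves.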
Potency is read from the fitted curve at half-maximal effect.

| Compound | activity change, negative = cytotoxic | Potency |
| --- | --- | --- |
| OC(CCN1CCCCC1)(c1ccccc1)c1ccccc1 | 10% | – |
| CN1C(CCl)Nc2cc(Cl)c(S(N)(=O)=O)cc2S1(=O)=O (centres undefined) | 19.8% | – |
| CCN1CCN(c2cc3c(cc2F)c(=O)c(C(=O)O)cn3C2CC2)CC1 | 30.8% | – |
| CC(C)(CO)[C@@H](O)C(=O)NCCCO | 25.3% | – |
| CC(=O)Nc1c(I)cc(I)c(C(=O)O)c1I | 21.5% | – |
| CC1(C)O[C@@H]2[C@@H](CO[C@@]3(COS(N)(=O)=O)OC(C)(C)O[C@@H]23)O1 | 37.1% | – |
| OCc1ccccc1O | 32.2% | – |
| C[C@]12CC[C@H]3[C@@H](CCC4=CC(=O)CC[C@@]43C)[C@@H]1CC[C@@H]2C(=O)CO | 7.9% | – |
| CCCCOc1cc(C(=O)NCCN(CC)CC)c2ccccc2n1 | -2.92% | – |
| Cc1ccc(Nc2c(F)cccc2Cl)c(CC(=O)O)c1 | 34.8% | – |
| NCCCC[C@H](N[C@@H](CCc1ccccc1)C(=O)O)C(=O)N1CCC[C@H]1C(=O)O | 30.3% | – |
| Cc1ccnc(NS(=O)(=O)c2ccc(N)cc2)n1 | 23.3% | – |
| CCCCCCCCCCCCCCCCCC(=O)OCC(O)CO (centres undefined) | 14% | – |
| CN(C/C=C/c1ccccc1)Cc1cccc2ccccc12 | -4.18% | – |
| Cc1c(C)n(CCN(C)C)c2ccc(C(=O)OCCN(C)C)cc12 | 20.7% | – |
| CC1=C(C(=O)O)N2C(=O)[C@@H](NC(=O)[C@H](N)c3ccc(O)cc3)[C@H]2SC1 | 4.82% | – |
| CN(C)CCCOc1nn(Cc2ccccc2)c2ccccc12 | -6.54% | – |
| CN=C(NC#N)Nc1ccc(C2=NNC(=O)CC2C)cc1 (centres undefined) | 14.5% | – |
| CCCCN1CCCC1C(=O)Nc1c(C)cc(C)cc1C (centres undefined) | 11.2% | – |
| CCCCS(=O)(=O)N[C@@H](Cc1ccc(OCCCCC2CCNCC2)cc1)C(=O)O | 24.5% | – |

| Compound | activity change, negative = cytotoxic | Potency |
| --- | --- | --- |
| Cc1cc(N)c2cc(NC(=O)Nc3ccc4nc(C)cc(N)c4c3)ccc2n1 | 0.412% | – |
| NC[C@H]1O[C@H](O[C@H]2[C@H](O)[C@@H](O[C@H]3O[C@H](CO)[C@@H](O)[C@H](N)[C@H]3O)[C@H](N)C[C@@H]2N)[C@H](N)[C@@H](O)[C@@H]1O | 2.51% [at 16.1 µM] | – |
| CN(C)CCOc1ccccc1Cc1ccccc1 | 19.7% | – |
| C=C1C(=C/C=C2\CCC[C@]3(C)[C@@H]([C@H](C)/C=C/[C@@H](O)C4CC4)CC[C@@H]23)C[C@@H](O)C[C@@H]1O | -3.57% | – |
| O=c1[nH]c(=O)n([C@H]2CCCO2)cc1F | 6.43% | – |
| COc1cccc(OC)c1C(=O)N[C@@H]1C(=O)N2[C@@H]1SC(C)(C)[C@@H]2C(=O)O | 27.5% | – |
| Cc1c(C)n(Cc2ccccc2)c2ccc(C(=O)OCCN(C)C)cc12 | 15.6% | – |
| c1ccc(CNCCNCc2ccccc2)cc1 | 18.4% | – |
| CCOC(=O)OC(C)OC1=C(C(=O)Nc2ccccn2)N(C)S(=O)(=O)c2ccccc21 (centres undefined) | 19% | – |
| c1ccc(OCc2ccc(CCCN3CCOCC3)cc2)cc1 | 15.8% | – |
| COc1cc(C(=S)N2CCOCC2)cc(OC)c1OC | 16.1% | – |
| NC[C@H]1O[C@H](O[C@H]2[C@H](O[C@@H]3O[C@H](CO)[C@@H](O)[C@H]3O)C(O)[C@H](N)C[C@@H]2N)[C@H](N)[C@@H](O)[C@@H]1O (some centres undefined) | 34.8% [at 9.22 µM] | – |
| Cc1ccccc1C(=O)Nc1ccc(C(=O)N2CCCC(N(C)C)c3ccccc32)cc1 (centres undefined) | – | 16.8 µM (active) |
| C[C@]12CC[C@@H]3c4ccc(O)cc4CC[C@H]3[C@@H]1C[C@@H](O)[C@@H]2O | 17.3% | – |
| CC(C)=CCC1C(=O)N(c2ccccc2)N(c2ccccc2)C1=O | -0.103% | – |
| CC(O)C(=O)O (centres undefined) | 15% | – |
| COc1cccc2c1C(=O)c1c(O)c3c(c(O)c1C2=O)C[C@@](O)(C(C)=O)C[C@@H]3O[C@H]1C[C@H](N)[C@H](O)[C@H](C)O1 | – | 0.75 µM (active) |
| O=C1OCCN1/N=C/c1ccc([N+](=O)[O-])o1 | 19.9% | – |
| Cc1cc(O)c(C(C)C)cc1Cl | 34.5% | – |
